# “And” between values parts separate entries of the source, which are not always exact repeats. Equal values may be shown once. Inconclusive results are not listed. Where a call stands in place of a potency, no number is given. The source made the active and inactive calls. Unless noted, calls come from the whole dose curve.
# Columns and labels:
# [1] = molecular target: Glucocorticoid receptor (Homo sapiens) (UniProt P04150); experiment: qHTS assay for small molecule agonists of glucocorticoid receptor signaling (AID 588532; active = well fitted curve in the direction sought with a large enough effect in the signal ratio, with a control signal flat; the % refers to the signal ratio); details: HeLa MMTV-bla, beta-lactamase ratio, agonist, 18 h; stronger effect = higher value; percent of dexamethasone control, DMSO zero
# Summary of the method: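 Using MMTV-bla HeLa cells in medium with 1% stripped FBS and 25 mM HEPES, compounds were titrated and incubated overnight-length (18 h). Beta-lactamase cleavage of CCF4 was quantified by dual-emission fluorescence.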
# [2] = molecular target: Glucocorticoid receptor (Homo sapiens) (UniProt P04150); experiment: qHTS assay for small molecule antagonists of glucocorticoid receptor signaling (AID 588533; active = well fitted inhibition curve with a large enough effect in the signal ratio, with a control signal flat, not every such curve was filed as active; the % refers to the signal ratio;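 note: cells stimulated with 2 nM dexamethasone as agonist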)
# Summary of the method: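 Antagonist-mode qHTS: compound titrations added to GRE-bla HeLa cells, then dexamethasone 2 nM final; 18 h, 37 C. CCF4 FRET fluorescence normalized to dexamethasone and DMSO; IC50 from Hill fit.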
# [3] = qHTS assay for small molecule antagonists of peroxisome proliferator-activated receptor delta signaling (AID 588535; active = well fitted inhibition curve with a large enough effect in the signal ratio, with a control signal flat, not every such curve was filed as active; the % refers to the signal ratio;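 for max response: cells co-treated with a PPAR-delta agonist as stimulator during compound exposure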); details: HEK293T PPARd-UAS-bla, beta-lactamase FRET ratio, 18 h; 460 nm channel
# Summary of the method: (§1)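 Antagonist-mode qHTS using GeneBLAzer PPAR-delta-UAS-bla HEK293T cells; compound exposure 18 hrs at 37 C over a titration. Ratiometric CCF4 fluorescence at 460/530 nm; concentration-response points fitted to the Hill equation.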
# [4] = molecular target: Peroxisome proliferator-activated receptor delta (Homo sapiens) (UniProt Q03181); experiment: as above
# Summary of the method: as §1
# [5] = molecular target: Peroxisome proliferator-activated receptor gamma (Homo sapiens) (UniProt P37231); experiment: qHTS assay for small molecule agonists of peroxisome proliferator-activated receptor gamma signaling (AID 588536; active = well fitted curve in the direction sought with a large enough effect in the signal ratio, with a control signal flat, not every such curve was filed as active; the % refers to the signal ratio)
# Summary of the method: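 Cells were plated and held 6–6.5 h at 37 C, then compounds were added as a titration series. After a further 16 h, CCF4 dye was loaded for 2 h at room temperature and emission at 460/530 nm recorded.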
# [6] = molecular target: Vitamin D3 receptor (Homo sapiens) (UniProt P11473); experiment: qHTS assay for small molecule antagonists of vitamin D receptor signaling (AID 588541);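 note: receptor activated by calcitriol during compound treatment; series mostly up to about 77 µM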
# Summary of the method: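 Antagonist-mode beta-lactamase reporter assay: HEK293T VDR-UAS-bla cells were exposed to titrated compound alongside 1-alpha,25-dihydroxyvitamin D3 at 3 nM final for 16 h. Values were normalized to the 50 nM agonist control and DMSO basal, with IC50 and efficacy from Hill equation fits.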
# [7] = molecular target: Vitamin D3 receptor (Homo sapiens) (UniProt P11473); experiment: qHTS assay for small molecule agonists of vitamin D receptor signaling (AID 588543)
# Summary of the method: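 β-lactamase reporter, VDR-UAS-bla HEK293T, agonist mode. Cells plated 5 h at 37 °C, compound titration 16 h at 37 °C, CCF4 dye 2 h RT, ratio 460/530 nm. Hill fit → EC50, efficacy vs 50 nM 1α,25-(OH)2D3.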
# [8] = molecular target: Peroxisome proliferator-activated receptor gamma (Homo sapiens) (UniProt P37231); experiment: qHTS assay for small molecule antagonists of peroxisome proliferator-activated receptor gamma signaling (AID 588537; active = well fitted inhibition curve with a large enough effect in the signal ratio, with a control signal flat, not every such curve was filed as active; the % refers to the signal ratio;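 note: reporter cells co-stimulated with 50 nM rosiglitazone agonist during compound treatment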)
# Summary of the method: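 Cell-based beta-lactamase assay; GW9662 served as the antagonist control. Stimulation used rosiglitazone, final 50 nM, 16 h, 37 C.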
# Peroxisome proliferator-activated receptor gamma (Homo sapiens), sequence (P37231 whole entry, looked up): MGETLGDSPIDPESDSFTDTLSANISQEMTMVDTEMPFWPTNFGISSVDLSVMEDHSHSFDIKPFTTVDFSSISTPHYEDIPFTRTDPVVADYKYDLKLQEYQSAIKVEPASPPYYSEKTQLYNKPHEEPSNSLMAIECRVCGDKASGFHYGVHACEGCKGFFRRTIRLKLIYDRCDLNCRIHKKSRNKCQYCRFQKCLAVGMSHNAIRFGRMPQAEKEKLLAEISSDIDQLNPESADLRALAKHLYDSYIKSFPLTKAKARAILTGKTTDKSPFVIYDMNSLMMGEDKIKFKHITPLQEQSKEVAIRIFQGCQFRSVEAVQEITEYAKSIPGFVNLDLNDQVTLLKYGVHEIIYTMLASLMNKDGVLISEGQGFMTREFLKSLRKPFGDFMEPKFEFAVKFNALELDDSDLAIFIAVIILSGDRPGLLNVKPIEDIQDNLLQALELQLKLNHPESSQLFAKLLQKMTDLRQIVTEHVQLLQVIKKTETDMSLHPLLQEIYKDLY
# Glucocorticoid receptor (Homo sapiens), sequence (P04150 whole entry, looked up): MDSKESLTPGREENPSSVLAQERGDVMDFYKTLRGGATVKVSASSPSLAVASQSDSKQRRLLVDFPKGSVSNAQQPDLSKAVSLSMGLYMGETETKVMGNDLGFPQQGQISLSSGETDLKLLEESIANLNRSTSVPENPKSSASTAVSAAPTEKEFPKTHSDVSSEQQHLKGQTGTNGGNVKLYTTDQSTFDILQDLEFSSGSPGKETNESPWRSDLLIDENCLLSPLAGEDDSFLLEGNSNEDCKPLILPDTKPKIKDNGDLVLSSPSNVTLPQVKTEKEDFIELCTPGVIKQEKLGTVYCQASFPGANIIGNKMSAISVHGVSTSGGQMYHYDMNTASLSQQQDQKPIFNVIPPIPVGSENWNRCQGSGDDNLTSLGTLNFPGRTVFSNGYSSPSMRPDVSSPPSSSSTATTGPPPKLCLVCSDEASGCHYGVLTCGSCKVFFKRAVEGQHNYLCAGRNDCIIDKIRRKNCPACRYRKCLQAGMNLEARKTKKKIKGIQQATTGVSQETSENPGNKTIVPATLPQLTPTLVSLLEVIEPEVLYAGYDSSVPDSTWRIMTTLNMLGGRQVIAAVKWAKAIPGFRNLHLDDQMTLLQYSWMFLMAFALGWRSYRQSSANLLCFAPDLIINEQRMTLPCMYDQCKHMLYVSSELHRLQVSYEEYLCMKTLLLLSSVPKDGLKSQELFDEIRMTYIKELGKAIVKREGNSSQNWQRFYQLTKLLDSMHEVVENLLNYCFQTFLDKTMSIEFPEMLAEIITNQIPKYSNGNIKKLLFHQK
# Peroxisome proliferator-activated receptor delta (Homo sapiens), sequence (Q03181 whole entry, looked up): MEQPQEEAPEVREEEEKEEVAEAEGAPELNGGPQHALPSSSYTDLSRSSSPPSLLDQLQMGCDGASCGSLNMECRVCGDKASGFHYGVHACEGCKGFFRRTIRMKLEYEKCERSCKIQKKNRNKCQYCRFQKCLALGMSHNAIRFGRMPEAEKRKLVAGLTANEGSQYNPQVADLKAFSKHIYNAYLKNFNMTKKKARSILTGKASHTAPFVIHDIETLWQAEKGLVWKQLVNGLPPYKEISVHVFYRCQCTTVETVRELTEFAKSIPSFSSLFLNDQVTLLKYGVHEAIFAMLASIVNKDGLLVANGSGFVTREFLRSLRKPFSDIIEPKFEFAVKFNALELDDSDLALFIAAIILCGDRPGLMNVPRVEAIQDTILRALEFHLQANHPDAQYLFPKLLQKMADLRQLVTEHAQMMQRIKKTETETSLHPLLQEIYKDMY
# Vitamin D3 receptor (Homo sapiens), sequence (P11473 whole entry, looked up): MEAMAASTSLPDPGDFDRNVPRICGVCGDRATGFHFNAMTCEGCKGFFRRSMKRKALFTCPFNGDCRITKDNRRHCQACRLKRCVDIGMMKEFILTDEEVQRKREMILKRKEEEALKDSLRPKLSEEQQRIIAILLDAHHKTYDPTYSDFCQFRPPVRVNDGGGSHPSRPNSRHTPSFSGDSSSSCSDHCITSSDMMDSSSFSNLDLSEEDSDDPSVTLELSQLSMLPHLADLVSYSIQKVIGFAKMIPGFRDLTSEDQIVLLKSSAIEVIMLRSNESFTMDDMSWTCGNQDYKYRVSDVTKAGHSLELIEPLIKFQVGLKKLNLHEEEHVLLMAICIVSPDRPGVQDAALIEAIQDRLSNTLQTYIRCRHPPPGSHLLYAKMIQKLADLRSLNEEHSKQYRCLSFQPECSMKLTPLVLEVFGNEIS
SMILES,activation [1],outcome [2],max response [3],Potency [4],outcome [5],outcome [6],outcome [7],outcome [8]
O=C(Cl)c1c(Cl)cccc1Cl,-4.67% (inactive),inactive,-5.79%,inactive,inactive,inactive,inactive,
CC(=O)Nc1ccccc1C,-4.6% (inactive),inactive,8.94%,inactive,inactive,inactive,inactive,inactive
C=CCCC,5.54% (inactive),inactive,0.0312%,inactive,,inactive,inactive,
CC/C=C/C#N,-1.94% (inactive),inactive,12.5%,,inactive,inactive,inactive,inactive
CC(CCl)OC(C)CCl (stereo not given),1.48% (inactive),inactive,6.69%,inactive,inactive,,,
Cc1ccc([N+](=O)[O-])c(N)c1,-0.729% (inactive),inactive,-3.65%,inactive,inactive,,inactive,
COc1ccc(N=[N+]([O-])c2ccc(OC)cc2)cc1,9.01% (inactive),inactive,8.26%,inactive,inactive,,inactive,
CC(C)(C)c1ccc(OCC2CO2)cc1 (stereo not given),-4.85% (inactive),inactive,18.6%,inactive,,inactive,inactive,
CC(C)=CCC/C(C)=C/C=O,-2.98% (inactive) and -2.55% (inactive),inactive,-1.69% and 16.6%,inactive,,inactive,inactive,
Cc1cc(C(=O)O)ccc1[N+](=O)[O-],1.49% (inactive),inactive,13.2%,inactive,inactive,inactive,inactive,
C=CC(=O)NC(C)C,2.34% (inactive),inactive,-15.9%,inactive,inactive,inactive,inactive,inactive
Nc1ccc(F)cc1F,-11.6% (inactive),inactive,-4.23%,inactive,inactive,inactive,inactive,
Nc1cccc(O)c1,-1.32% (inactive),inactive,11.9%,inactive,inactive,inactive,inactive,
Clc1cc(Cl)cc(Cl)c1,5.2% (inactive),inactive,-6.75%,inactive,inactive,,inactive,
CC(C)N=C=NC(C)C,4.13% (inactive),inactive,,,,inactive,inactive,inactive
CC(C)CO,-3.71% (inactive),inactive,,,,inactive,inactive,
CCN(CC)c1cccc(O)c1,-1.18% (inactive),,12.9%,inactive,inactive,,,
O=C(O)/C=C/C(=O)O,27.1% (inactive),inactive,-32%,,,,inactive,
CCCCC(=O)N(C)C,-1.2% (inactive),,-15%,inactive,inactive,inactive,inactive,
CC(C)(O)CCC(C)(C)O,-3.83% (inactive),inactive,,,inactive,inactive,,inactive

SMILES,activation [1],outcome [2],max response [3],Potency [4],outcome [5],outcome [6],outcome [7],outcome [8]
OC(CCl)CCl,14.2% (inactive),inactive,,,,inactive,inactive,inactive
Cc1ccc2ccccc2c1[N+](=O)[O-],-8.32% (inactive),inactive,,,inactive,inactive,inactive,inactive
C1CCC2OC2C1 (stereo not given),-6.07% (inactive),,38.4%,inactive,inactive,inactive,inactive,
O=C(O)c1ccccc1C(=O)O,-4.91% (inactive),,14.7%,inactive,,,,
CCOC(=O)OCC,-5.65% (inactive),inactive,,,,inactive,inactive,inactive
CCCCCCO,-1.01% (inactive),inactive,,,inactive,inactive,inactive,inactive
CC(O)COC(C)(C)C (stereo not given),-7.34% (inactive),inactive,-1.74%,,inactive,,inactive,
Cc1ccco1,-1.2% (inactive),inactive,,,inactive,inactive,inactive,inactive
CC/C(C)=N/O,3.82% (inactive),inactive,,,,inactive,inactive,
OC1CCCC1,0.774% (inactive),inactive,,,inactive,inactive,inactive,inactive
CSc1ccc(C=O)cc1,-2.41% (inactive),inactive,,,inactive,inactive,inactive,
O=C(O)c1ccc(C(=O)O)cc1,6.51% (inactive) and -2.73% (inactive),,14.5% and 21.9%,inactive,inactive,inactive,inactive,inactive
O=[N+]([O-])c1ccccc1CCO,3.95% (inactive),inactive,-6.01%,,inactive,inactive,inactive,
ICCc1ccccc1,-2.34% (inactive),inactive,13.6%,,inactive,inactive,inactive,
O=C(O)c1cc(Cl)cc(Cl)c1,-5.57% (inactive),,29.5%,inactive,inactive,,,inactive
CO[Si](CCCNCCC[Si](OC)(OC)OC)(OC)OC,5.31% (inactive),inactive,,,,inactive,inactive,inactive
CCOCC(=O)O,2.71% (inactive),,-19%,inactive,inactive,inactive,inactive,inactive
O=C1OC(=O)c2cc([N+](=O)[O-])ccc21,5.66% (inactive),,9.55%,inactive,inactive,inactive,inactive,inactive
C=CCn1c(=O)n(CC=C)c(=O)n(CC=C)c1=O,-0.0268% (inactive),inactive,,,inactive,inactive,inactive,inactive
CCOc1ccccc1N,-6.27% (inactive),inactive,,,inactive,inactive,inactive,

SMILES,activation [1],outcome [2],max response [3],Potency [4],outcome [5],outcome [6],outcome [7],outcome [8]
O=C(O)c1ccc(Cl)cc1Cl,-5.78% (inactive),inactive,,,inactive,inactive,inactive,
Cc1ccc(Cl)cc1,-1.4% (inactive),,-18%,inactive,inactive,inactive,inactive,
Cc1cc(C2(c3cc(C)c(O)cc3C)OS(=O)(=O)c3ccccc32)c(C)cc1O,3.46% (inactive),inactive,,,inactive,,,
O=[N+]([O-])c1ccc(Cl)cc1Cl,2.45% (inactive),,2.66%,inactive,inactive,,,inactive
CCCCC(CC)COCC1CO1 (stereo not given),-12.2% (inactive),inactive,,,,inactive,inactive,
CC(C)Nc1ccccc1,-8.21% (inactive),,31.6%,inactive,inactive,inactive,inactive,
C=CCOC(=O)COCCC(C)C,-3.64% (inactive),,79.8%,inactive,inactive,,,
CNc1ccc([N+](=O)[O-])cc1,-3.38% (inactive),inactive,,,inactive,,,inactive
C[C@@H]1O[C@@H](O[C@@H]2[C@@H](O)[C@H](OCCc3ccc(O)c(O)c3)O[C@H](CO[C@@H]3O[C@H](CO)[C@@H](O)[C@H](O)[C@H]3O)[C@H]2OC(=O)/C=C/c2ccc(O)c(O)c2)[C@H](O)[C@H](O)[C@H]1O,2.75% (inactive),,20.8%,inactive,inactive,inactive,inactive,
O=[N+]([O-])c1c(Cl)cc(Cl)cc1Cl,0.964% (inactive),,0.0891%,inactive,inactive,inactive,inactive,inactive
NC(=O)CCCCC(N)=O,-2.82% (inactive),inactive,,,inactive,inactive,inactive,inactive
Nc1ccc([N+](=O)[O-])c(N)c1,-8.8% (inactive),inactive,,,inactive,inactive,inactive,inactive
Cc1c(N)cccc1N,-2.97% (inactive),inactive,-12.4%,,,inactive,inactive,
COc1ccc(OC)cc1,-0.922% (inactive),,-6.1%,inactive,inactive,inactive,inactive,
CC(C)=CCl,2.68% (inactive),,6.55%,,,inactive,inactive,
NS(=O)(=O)O,,inactive,-9.24%,inactive,,inactive,inactive,inactive
O=[N+]([O-])c1cccc(C(F)(F)F)c1,-5.05% (inactive),,,,inactive,inactive,inactive,inactive
CC(C)C=O,,inactive,-3.06%,inactive,inactive,inactive,inactive,

# — PubChem BioAssay (NCATS)
